This is an account of results in PubChem BioAssay (NCATS).

Assay [1] in a line: qHTS for Inhibitors of Plasmodium falciparum (GB4) proliferation (AID 504315). Also: nearly all actives have a fitted effect of over 50% in size. Also: potency is read from the fitted curve at half-maximal effect. The essentials: (§1)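 Parasite growth measured as SYBR Green DNA fluorescence (ex 485, em 535 nm) after overnight lysis following 72 h culture at 37 °C, 0.3% parasitemia, 2.5% hematocrit. Values normalized against DMSO and 0.29 uM artemisinin controls, with plate-stack correction.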
In assay [2] the target is Atrial natriuretic peptide receptor 1 (Homo sapiens) (UniProt P16066). Description: Natriuretic polypeptide receptor (hNpr1) antagonism - Pilot CMLD screen (AID 1347052; calls by dose curve;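 also: HEK293 cells with hNpr1 stimulated by hNppA peptide at 0.1 nM; cGMP level read as GloSensor luciferase luminescence after agonist stimulation; series mostly up to about 9.2 µM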).
Atrial natriuretic peptide receptor 1 (Homo sapiens), sequence (P16066 whole entry, looked up): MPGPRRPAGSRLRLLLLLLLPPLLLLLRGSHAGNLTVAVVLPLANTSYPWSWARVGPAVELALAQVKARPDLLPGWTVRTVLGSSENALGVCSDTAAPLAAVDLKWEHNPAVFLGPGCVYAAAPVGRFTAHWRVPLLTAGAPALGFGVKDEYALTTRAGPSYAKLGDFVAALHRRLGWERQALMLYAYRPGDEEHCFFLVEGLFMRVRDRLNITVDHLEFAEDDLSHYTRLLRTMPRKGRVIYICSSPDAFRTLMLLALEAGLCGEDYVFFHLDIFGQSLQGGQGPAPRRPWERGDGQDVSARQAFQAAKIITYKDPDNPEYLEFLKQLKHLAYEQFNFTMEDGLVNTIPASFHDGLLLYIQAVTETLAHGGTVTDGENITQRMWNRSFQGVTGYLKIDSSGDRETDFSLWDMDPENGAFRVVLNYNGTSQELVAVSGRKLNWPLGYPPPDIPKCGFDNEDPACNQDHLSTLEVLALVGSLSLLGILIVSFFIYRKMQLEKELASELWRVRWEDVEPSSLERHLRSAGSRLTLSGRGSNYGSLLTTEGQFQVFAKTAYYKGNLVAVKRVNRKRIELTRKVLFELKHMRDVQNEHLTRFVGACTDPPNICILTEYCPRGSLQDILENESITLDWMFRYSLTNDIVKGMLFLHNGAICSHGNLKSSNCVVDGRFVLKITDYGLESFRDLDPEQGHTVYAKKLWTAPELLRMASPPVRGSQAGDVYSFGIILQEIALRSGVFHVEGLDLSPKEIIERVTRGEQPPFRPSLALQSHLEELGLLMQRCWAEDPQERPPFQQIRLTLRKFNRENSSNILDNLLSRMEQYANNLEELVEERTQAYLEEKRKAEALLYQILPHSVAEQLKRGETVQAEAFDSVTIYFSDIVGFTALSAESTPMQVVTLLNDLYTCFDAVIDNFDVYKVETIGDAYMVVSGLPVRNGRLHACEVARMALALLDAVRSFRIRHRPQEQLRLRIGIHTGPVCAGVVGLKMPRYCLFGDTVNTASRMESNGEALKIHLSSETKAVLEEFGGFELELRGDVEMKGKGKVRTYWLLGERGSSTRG
Assay [3] can be described thus: qHTS for Inhibitors of Plasmodium falciparum (7G8) proliferation (AID 504316). Also: nearly all actives have a fitted effect of over 65% in size. Also: potency is read from the fitted curve at half-maximal effect. The essentials: as §1
On the technique in general: Quantitative high-throughput screening tests each substance at several concentrations.

The nature of assay [4]: qHTS for Inhibitors of Plasmodium falciparum (HB3) proliferation (AID 504318). Also: nearly all actives have a fitted effect of over 60% in size. Also: potency is read from the fitted curve at half-maximal effect. The gist of the method: as §1

Each structure is given as a SMILES string. Results filed as inconclusive are left out. The source made the active and inactive calls. Unless noted, calls follow the shape of the dose curve; as a rule, active = well fitted curve in the direction sought with a large enough effect; inconclusive = small, poorly fitted or top-dose-only effect, or another doubt; inactive = no such curve, though single readings can be large; an effect the other way counts as inactive or inconclusive.

For the compound `C=C(CO[C@@H]1C=C[C@@H](c2ccccc2)O[C@@H]1COC)c1ccccc1`, in assay [1], the Potency is 1510 nM (active). For the same compound, the Potency entry in assay [2] is “inactive”.

For the compound `CCc1cc2c(nc1CC)CCN(CCC(C)=NO[C@@H](C)CN1CCCc3nc(C)c(C)cc31)C2`, the Potency entry in assay [1] and in assay [2] was “inactive” each time.

With `COc1ccc([C@]23Cc4ccccc4[C@H](O2)c2c(c4ccc(OC)cc4oc2=O)O3)cc1`, the results for the Potency in assay [1] and in assay [3] were 1900 nM (active) and 1690 nM (active), respectively. Besides, the Potency entry in assay [2] is “inactive”.

With `COCOc1ccc(Br)cc1C(=O)[C@@H]1O[C@@H]1c1cccc(OC)c1`, the Potency result in assay [1] and in assay [2] was “inactive” each time.

As for `COC(=O)[C@@H]1CC[C@H](C)[C@@H](c2ccc(C)cc2)N1C(=O)c1ccc(C=NO[C@@H](C)c2cn([C@H](CO)Cc3ccccc3)nn2)cc1`, the Potency entry in assay [1] and in assay [2] was “inactive” each time.

Consider `C=CCN=C1NC(CCc2ccccc2)C(C(=O)OC)=C(C)N1CC` (centres undefined), for which the Potency result in assay [1], in assay [3], in assay [4] and in assay [2] was “inactive” in each case.

Turning to `Cc1ccc(C(O)C2=CCCC2=O)cc1` (centres undefined), the Potency result in assay [1], in assay [3], in assay [4] and in assay [2] was “inactive” throughout.

Consider `Cc1ccccc1Nc1oc(-c2ccccc2)nc1-c1ccccc1`, for which the Potency was 1900 nM (active) in assay [1], 1690 nM (active) in assay [3] and 1690 nM (active) in assay [4]. Moreover, in assay [2], the Potency result is “inactive”.

Regarding `COc1ccc2c3c(c(=O)oc2c1)[C@H]1O[C@](c2ccsc2)(Cc2ccccc21)O3`, the Potency in assay [1] is 1690 nM (active). For the same compound, in assay [2], the Potency entry is “inactive”.

In the case of `C=CCN=C1NC(c2cccc(F)c2)C(C(=O)OC)=C(C)N1Cc1ccccc1` (centres undefined), the Potency entry in assay [1], in assay [3], in assay [4] and in assay [2] was “inactive” throughout.
